# From PubChem BioAssay AID588492 (Sanford-Burnham Center for Chemical Genomics, 2011)
# Hit rate of the full screen: of about 360,000 compounds, about 2,300 (0.64%) were called active. The sample holds actives, similar compounds and a random draw of the others, so the mix is not that of the screen. A number with no mark means an inactive call.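 Rule for the calls: active = compounds giving at least 50% protection of heart cells from peroxide-induced death in the single-dose screen, raw or plate-pattern-corrected value; inactive = the rest.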
# Assay: cardioprotection against H2O2-induced cell death, primary screen, uHTS, H9c2 cells, ATPLite luminescence (AID 588492);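 note: 0% = DMSO wells with peroxide and 100% = DMSO wells without peroxide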
# Details: H9c2 cardiomyocytes, H2O2 injury protection, 2 h, at 20 µM, stronger effect = higher value
row,Structure (SMILES),protection from H2O2 cell death
1,Nc1c(N(CCO)C(=O)C2CCCCC2)c(=O)[nH]c(=O)n1Cc1ccccc1,-1.8%
2,CCOC(=O)CSc1nc(N2CCOCC2)c2c(c1C#N)CC(C(C)C)OC2 (stereo not given),-4%
3,Cc1cc(C)nc(Nc2n[nH]c(-c3ccccc3N)n2)n1,-9.5%
4,O=C1N[C@H](Cc2c[nH]c3ccccc23)COC(=O)[C@H](Cc2ccc(F)cc2)C/C=C\C[C@H]1CC(=O)N(CCO)Cc1ccccc1,51.5% (active)
5,O=C(Cc1ccccc1)N/N=C/c1ccc(Cl)cc1Cl,-15.4%
6,CCOC(=O)N1CCN(C(=O)C2CCN(c3ncnc4c3sc3cccc(F)c34)CC2)CC1,-28.4%
7,CC1(C(=O)NCC2CCOCC2)Cc2c(-c3cccc(C(N)=O)c3)ccnc2O1 (stereo not given),9.5%
8,COC(=O)c1c(C(=O)OC)c2n(c1C)CCS2,-0.3%
9,CCSc1nc(-c2ccc(OC)cc2)cc(-c2ccc(OC)cc2)c1C#N,-1%
10,COC(=O)c1ccc(CSc2ccc3nnc(-c4ccccc4)n3n2)o1,80.8% (active)
11,Cc1ccc(OCCOCCOc2ccc(Br)cc2/C=N\NC(=O)c2ccncc2)cc1,6.5%
12,O=C(NCC1(N2CCCCC2)CCCCC1)c1cccc(S(=O)(=O)Nc2ccccc2Cl)c1,28.2%
13,CCC(C)(C)NC(=O)C(c1ccccn1)N(C(=O)c1csnn1)c1ccccc1 (stereo not given),1.1%
14,O=C(COc1nsnc1N1CCOCC1)Nc1ccccc1Cl,1.1%
15,CCOC(=O)[C@H]1CCC[C@@H](NS(=O)(=O)c2ccc(NC(C)=O)cc2)C1,3.9%
16,CCN(CC)CCNc1ccc(Cl)cc1[N+](=O)[O-],9.1%
17,Cc1ccc([N+](=O)[O-])c(OCCCNCC(C)O)c1 (stereo not given),0.6%
18,Cc1cc(C)c2nc(N3CCC(C(=O)NCCN4CCOCC4)CC3)sc2c1,-1.3%
19,O=C(Nc1cccc2cccnc12)c1ccc2sc([C@H]3C[C@H](O)[C@@H](CO)O3)nc2c1,76.9% (active)
20,CN(C)C(CNC(=O)CCCOc1ccccc1)c1ccco1 (stereo not given),4.6%
21,COc1cccc(CNC(=O)C2CC(=O)N(C3CCCCCCC3)C2)c1 (stereo not given),-0.1%
22,Cc1ccc2c(CSc3nncs3)cc(=O)oc2c1,-3.2%
23,CC(C)c1nnc(NC(=O)CCC(=O)N2CCN(c3cccc(Cl)c3)CC2)s1,-2.1%

row,Structure (SMILES),protection from H2O2 cell death
1,COc1ccc(-c2nc3n(c2Br)CCC3)cc1,-13.5%
2,CCOc1ccc2[nH]c(=O)c(CN(CCCO)S(=O)(=O)c3ccc(F)cc3)cc2c1,18.6%
3,COc1ccc(C(=O)NNC(=O)c2cc(C)[nH]n2)cc1,7.7%
4,CSc1nc(-c2ccccc2)nc(C(Cl)Cl)n1,-2.9%
5,CCN(CC)CCn1c(/N=C/c2cc(Br)ccc2O)nc2ccccc21,32.2%
6,c1ccc(Cc2nn3c(Cn4cnc5ccccc54)nnc3s2)cc1,-4.9%
7,CCN(CC)c1ccc(S(=O)(=O)N2CCCCC2)cc1NC(=O)C1=COCCO1,-3.5%
8,CCOc1cc(N2CCOCC2)c(OCC)cc1NC(=O)COc1cccc2cccnc12,50.1% (active)
9,Cc1cc(C(F)F)nn1CC(=O)NC1CCCCCC1,-3.7%
10,Cc1ccc(NC(=O)C(C)OC(=O)Cc2c[nH]c3ccccc23)cc1S(=O)(=O)N1CCOCC1 (stereo not given),-2.5%
11,CCc1ccc(OCC(=O)NCC(c2ccc(Cl)cc2)N2CCCCC2)cc1 (stereo not given),2.7%
12,O=C(O)Cn1c(Cc2ccccc2)nc2ccccc21,11.1%
13,O=C(c1ccccc1)N1CCN(C(=O)c2cc3nc(-c4ccccc4)cc(C(F)(F)F)n3n2)CC1,11.3%
14,Cc1ccc(NS(=O)(=O)c2ccc3c(c2)NC(=O)CO3)cc1,-11.5%
15,CC(=O)c1c(C)[nH]c(C(=O)OCC(=O)Nc2sc3c(c2C#N)CCCC3)c1C,-12.2%
16,Cc1nn(C)c(C)c1S(=O)(=O)N1CCC(CO)(Cc2ccc(Cl)cc2)CC1,-21.2%
17,Cc1nc2c(OCc3ccc(Cl)cc3)cccn2c1N(C)Cc1cccs1,-9.7%
18,Cc1nc2c(-c3ccc(F)cc3)c(C)nn2c(C)c1CCC(=O)NCc1ccco1,2.6%
19,COC(=O)c1ccc(C(NC(=O)OCc2ccccc2)/C(C)=C/[C@@H](C)C(=O)NCc2ccc(OC)c(OC)c2)cc1 (stereo not given in full),52% (active)
20,Cc1cccc(C)c1NC(=O)CNC(=O)c1ccc2c(c1)OCCO2,0.8%
21,Cc1ccc(Cl)cc1NC(=O)C1CCCN(c2cnccn2)C1 (stereo not given),1.6%
22,COc1cccc(-c2nnc(NC(=O)c3ccc(S(=O)(=O)N(CC(C)C)CC(C)C)cc3)o2)c1,56.4% (active)
23,Cn1c(C(=O)N2CCC(C(N)=O)CC2)cc2c(=O)n(C)c3ccccc3c21,1.2%

row,Structure (SMILES),protection from H2O2 cell death
1,CCCC(=O)Nc1ccc2c(c1)nc1n2CCSC1,-7.4%
2,C[C@@H]1C(c2ccc(F)cc2)=NN(c2ccc(Br)cc2)[C@H]1C(=O)N1CCOC1=O,-1.3%
3,CC(C)(C)c1ccc(NC(=O)COC(=O)CCc2nc3ccccc3c(=O)[nH]2)cc1,36.5%
4,CCNC(=O)C1(C)CCCN1C(=O)c1ccc(N(C)C)cc1 (stereo not given),0.7%
5,COc1ccc(C(=O)COC(=O)c2ccc([N+](=O)[O-])s2)cc1OC,61.6% (active)
6,COc1ccc(-c2[nH]ncc2/C=N/NC(=O)c2cc(Br)ccc2O)c(OC)c1,3.5%
7,O=C1CCN(Cc2ccc([N+](=O)[O-])cc2)CCN1[C@H](CO)Cc1ccccc1,0.1%
8,COc1ccc(-c2ccc(Nc3ccc(S(=O)(=O)N4CCCC4)cc3)nn2)cc1OC,58.5% (active)
9,Cn1cccc1C(=O)NC(=O)COC(=O)Cc1coc2ccc3ccccc3c12,-3.6%
10,Cc1cc(NC(=O)OC(C)C)ccc1-c1ccc(NC(=O)OC(C)C)cc1C,0.3%
11,O=c1c2ccccc2ncn1/N=C/c1ccccc1,-10.6%
12,CC(=O)Nc1ccc(-c2csc(NC(=O)Nc3ccccc3)n2)cc1,50.5% (active)
13,CN1CCNC(=O)C1CC(=O)N1CC=C(c2ccc(F)cc2)CC1 (stereo not given),-0.1%
14,C[C@@H]1Cn2cnc(C(=O)Nc3ccc(CNC(=O)OC(C)(C)C)cc3)c2C(=O)N1,-12.9%
15,CC(=O)Nc1ccc(-c2cn3cccnc3n2)cc1,-2%
16,COc1cccc(CNc2nc3cc(-c4csc5ccccc45)sc3c(=O)n2C)c1,-3.9%
17,Cc1ccccc1NC(=O)COc1cccc2c1CCNC2=O,70.7% (active)
18,O=C(CSc1c2c(nc3ccc(Cl)cc13)CCCC2)NCc1ccco1,5.3%
19,Cc1c(CCC(=O)O)c(=O)oc2c(C)c(OCc3ccccc3Cl)ccc12,1.3%
20,CC(C)C1CCN(C(=O)C2CCC(=O)N(C3CCCCCC3)C2)CC1 (stereo not given),-2.1%
21,O=C(COC(=O)Cn1[nH]c(=O)c2ccccc2c1=O)Nc1ncc(Cl)cc1Cl,79.9% (active)
22,CN(C)CCN1CCN(c2cc(-c3cccc(Cl)c3)nc3ccnn23)CC1,19.8%
23,COc1cc(NS(=O)(=O)c2ccc3ccccc3c2)c2ncccc2c1,61.8% (active)

row,Structure (SMILES),protection from H2O2 cell death
1,Cc1nc(NC(=O)c2ccc3c(c2)OCCO3)ccc1Br,-4.4%
2,COc1cc(NC(=O)COC(=O)c2ccc([N+](=O)[O-])s2)cc(OC)c1OC,41.6%
3,Cc1cc(O)ccc1NC1=CC(=O)CC(C)(C)C1,-13.4%
4,O=C(Oc1cccc(N2C(=O)C3C4c5ccccc5C(c5ccccc54)C3C2=O)c1)c1ccco1 (stereo not given),-6.6%
5,Cc1ccc(-c2ccc(/C=N/NC(=O)CN3CCOCC3)o2)cc1[N+](=O)[O-],7.6%
6,CCOC(=O)N1CCN(C(c2cccnc2)c2ccc3cccnc3c2O)CC1 (stereo not given),69.3% (active)
7,Cc1ccc(C(=O)OCC(=O)NC2CCCCCCC2)cc1C,-0.9%
8,Cc1nccn1-c1ccc(NC(=O)[C@H]2O[C@@H](n3cnc4c(N)ncnc43)[C@H](O)[C@@H]2O)cc1,4.5%
9,Oc1c(C(c2ccccn2)N2CCOCC2)ccc2cccnc12 (stereo not given),64.9% (active)
10,Nc1nonc1-n1nnc(C(=O)N/N=C/c2cc(Br)ccc2O)c1CSC1=NCCS1,56.9% (active)
11,Cc1ccccc1Cn1c(C)c(C(=O)NCc2cccc(C(F)(F)F)c2)sc1=O,-2.6%
12,C/C(=N/Nc1nc(-c2ccccc2)c(CC(=O)O)s1)c1ccccc1,-8.5%
13,O=C(COC(=O)Cn1[nH]c(=O)c2ccccc2c1=O)Nc1c(Cl)cccc1C(F)(F)F,88.6% (active)
14,O=c1[nH]nc(Cc2ccccn2)c2ccccc12,84.4% (active)
15,COc1cccc(-c2cnc3c(NC(C)=O)cc(-c4cccc(NC(C)=O)c4)cn23)c1,41.9%
16,COc1cc(-c2nnc(NC(=O)C3=COCCO3)o2)cc(OC)c1OC,-5.7%
17,COc1cccc(C2c3[nH]c4ccccc4c3CCN2Cc2cccc(C)n2)c1 (stereo not given),-1.8%
18,O=[N+]([O-])c1cc(Cl)cc(/C=N/NC(=S)Nc2cc(S(=O)(=O)N3CCOCC3)ccc2Cl)c1O,-20.3%
19,COc1ccc(C(=O)Nc2ccc(C(=O)NCC3CCCO3)cc2)c(OC)c1OC (stereo not given),10.2%
20,Cc1ccc(S(=O)(=O)N2CCCC2C(=O)OCc2nc3sc(C)c(C)c3c(=O)[nH]2)cc1 (stereo not given),34.2%
21,COc1cc(/C=N/NC(=O)c2ccccc2)ccc1OS(=O)(=O)c1ccccc1,81.8% (active)
